Hits are enriched below; roughly 3.7% of the tested compounds scored in any of these assays.
FMDV antiviral – blocks foot and mouth disease virus. FMDV antiviral cell-based qHTS. Potency, µM (series often up to 57.9 µM), usual class: inhibitors. 410,000 tested, 1.2% active; calls by dose curve; tested in HEK293T cells; note: read-out not given here; nearly all actives have a fitted effect of over 45% in size
Sm TGR block – inhibitors of Schistosoma mansoni thioredoxin glutathione reductase; purified TGR, DTNB reduction, TNB absorbance 405 nm; Potency, µM (titrated, usually from 114 µM), hits mostly inhibitors; 360,000 tested, 3% active; AID 485364; note: nearly all actives have a fitted effect of over 60% in size
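TGR 20 nM + NADPH 100 uM (dispensed conc.), cpd preinc 15 min RT; start with NADPH (500 uM addition) then DTNB (15 mM addition). Kinetic TNB absorbance, 405 nm filter. Four-parameter Hill fit across titration.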
RE007 growth inh – less growth of the S. pombe RE007 Vpr strain. S. pombe RE007 Vpr strain, BacTiter-Glo ATP luminescence, 24 h. Potency, µM (highest dose often 92.2 µM), usual class: inhibitors. 360,000 tested, 0.21% active. AID 651644; active = well fitted falling curve with a large enough effect; inconclusive = small, poorly fitted or top-dose-only effect; inactive = no such curve, though single readings can be large or run the other way; note: nearly all actives have a fitted effect of over 50% in size
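Fission yeast RE007 carrying one integrated HIV-1 vpr copy, seeded at OD 0.01 in PMG+AL medium with 23 nL pinned compound. Grown 24 h at 30 degrees; viability read by BacTiter-Glo luminescence after 5 min.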
TbPYK inhibitor – blocks Trypanosoma brucei pyruvate kinase; Q57TT1; TbPYK enzyme, Kinase-Glo Plus ATP luminescence, 45 min; Potency, µM (series often up to 76.8 µM), most hits filed as inhibitors; 410,000 tested, 0.12% active; note: nearly all actives have a fitted effect of over 50% in size
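TbPYK + substrate in 50 mM TEA pH 7.2, 100 mM KCl, 10 mM MgCl2, 0.05% BSA, 0.01% Tween-20; cpd pinned; ADP 130 uM final; 45 min RT; Kinase-Glo Plus 10 min; luminescence endpoint.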
Of the large screens only hits and unclear results are named; the others gave an inactive call. Unless noted, calls come from the whole dose curve; as a rule, active = well fitted curve in the direction sought with a large enough effect; inconclusive = small, poorly fitted or top-dose-only effect, or another doubt; inactive = no such curve, though single readings can be large; an effect the other way counts as inactive or inconclusive.

CC(=O)c1cccc(NC(=O)CCS(=O)(=O)c2ccc(Br)s2)c1	Sm TGR block 40µM
Cc1ccc(NC(=O)c2c(C)oc3ccc(O)c(CN4CCCCC4)c23)cc1	none (no result: RE007 growth inh)
COc1cccc(N2CCN(C(=O)c3ccc4c(=O)n(CCc5ccccc5)c(=O)[nH]c4c3)CC2)c1	FMDV antiviral 20µM (no result: RE007 growth inh)
COC(=O)c1ccccc1NC(=O)CSc1nc(C)cc(C)n1	none
O=C(NNc1ccccc1Br)C(O)(c1cccc(C(F)(F)F)c1)c1cccc(C(F)(F)F)c1	FMDV antiviral 35µM
Cn1cnnc1Sc1ccc(CN2CCOc3ccc(C4=Cc5ccccc5C4)cc3C2)o1	none (no result: Sm TGR block, RE007 growth inh, TbPYK inhibitor)
CCCc1cc(=O)n2[nH]c(NC(=O)c3ccc(C(C)(C)C)cc3)nc2n1	none (no result: RE007 growth inh)
CCOc1ccc(C(=O)CSc2nnc3cc(C)c4ccccc4n23)cc1	none (no result: RE007 growth inh)
O=[N+]([O-])c1ccc(COc2cccc(CNc3ccc(F)cc3)c2)cc1	none
S=c1[nH]nc(Cc2ccccc2)n1-c1ccccc1	TbPYK inhibitor inconclusive
N#CC1=C(N)Oc2c(ccc3cccnc23)C1c1cccnc1 (centres undefined)	Sm TGR block 20µM
COc1cc(OC)cc(C(=O)Nc2nc3ccccc3[nH]2)c1	none
COCCNC(=O)Cn1cnc2c(cnn2-c2ccc(C)cc2)c1=O	Sm TGR block 89µM
COc1cc(C(O)C(=O)O)ccc1O (centres undefined)	Sm TGR block 10µM
CCOc1ccc(N2C(=O)/C(=C/c3ccco3)C(=O)NC2=S)cc1	Sm TGR block 22µM, TbPYK inhibitor inconclusive
Cc1ccc2c(c1)CN(CCNC(=O)c1cc3ccccc3oc1=O)CC(C)O2 (centres undefined)	none (no result: Sm TGR block, RE007 growth inh, TbPYK inhibitor)
CC(C)/C=C(/C(=O)c1ccc(Cl)cc1Cl)n1cncn1	FMDV antiviral 35µM, Sm TGR block 35µM (no result: RE007 growth inh)
COc1ccc(/C=C/C(=O)OCC(=O)N2CC(=O)Nc3ccccc32)cc1S(=O)(=O)N1CCOCC1	none
O=C(O)c1cc(-c2ccccc2)nc2ccccc12	none
Cc1ccc(-n2c(-c3ccc(Br)cc3)c[n+]3c2CCc2ccc4cccnc4c2-3)cc1	FMDV antiviral 1.1µM
N#Cc1c(NC(=O)/C=C/c2ccco2)sc2c1CCCC2	Sm TGR block 20µM
CCCc1cc(Nc2c(C)n(C)n(-c3ccccc3)c2=O)n2c(nc3ccccc32)c1C#N	Sm TGR block 14.1µM
CCCNC(=O)c1c(N)n(-c2cc(OC)cc(OC)c2)c2nc3ccccc3nc12	FMDV antiviral inconclusive
CC[n+]1ccc(/C=C/c2ccc(N(C)C)cc2)c2ccccc21	FMDV antiviral 18µM, RE007 growth inh 13µM, TbPYK inhibitor inconclusive
Cc1ccc(-n2c(SCc3nc(-c4ccc(Cl)cc4)no3)nnc2-c2ccncc2)cc1	FMDV antiviral inconclusive (no result: RE007 growth inh)
O=C(CC(SCCO)c1ccc2c(c1)OCO2)c1cccs1 (centres undefined)	none
O=C(CCS(=O)(=O)c1ccccc1)N(CCCN1CCOCC1)c1nc2ccccc2s1	Sm TGR block 2.5µM
COc1ccc(N=Cc2cc(Cc3ccccc3Cl)cc([N+](=O)[O-])c2O)cc1OC	none
CCN1CCOC(=O)C1CC(=O)Nc1ccc(C)c(Cl)c1 (centres undefined)	Sm TGR block 11µM (no result: RE007 growth inh)
O=C(O)C1NCCN(C(=O)c2ccc3c(ccc4ccccc43)c2)C1C(=O)O (centres undefined)	none (no result: Sm TGR block, RE007 growth inh, TbPYK inhibitor)
COc1ccc(CCNc2oc(COc3ccccc3F)nc2C#N)cc1	none
Clc1ccc(N=c2ssnc2Cl)nc1	RE007 growth inh inconclusive, TbPYK inhibitor inconclusive
CCNc1ccc(Br)cc(C(=O)/C=C/c2ccc(Cl)cc2Cl)c1=O	FMDV antiviral inconclusive, Sm TGR block 2.24µM
O=C(CCOc1ccccc1)N(Cc1cccnc1)c1nc2ccc(F)cc2s1	Sm TGR block 4µM (no result: RE007 growth inh)
N#Cc1c(N2CCOCC2)nc(-c2ccco2)c2c1CCCC2	Sm TGR block 2.8µM
Oc1ccc(NCc2cccc(OCc3ccccc3)c2)cc1	Sm TGR block 12.6µM, TbPYK inhibitor inconclusive
Cc1cccc(-c2nc(CSCC(=O)N3CCN(c4ccccn4)CC3)c(C)o2)c1	FMDV antiviral 15.8µM
COc1ccc(C(=O)NNC2=CC(=O)CC(C)(C)C2)cc1	Sm TGR block inconclusive
CC(C)(C)OC(=O)N1CCC(N2CCN(Cc3ccccc3)C(=O)C2=O)CC1	none (no result: RE007 growth inh)
Oc1c(CN2CCN(c3ccccc3)CC2)cc(Br)c2cccnc12	FMDV antiviral inconclusive, Sm TGR block 39.8µM
COC(=O)C1=C(O)/C(=C\c2sccc2C)N=C1C	none
Cc1ccc(-n2nnnc2C(Cl)(Cl)c2nnnn2-c2ccc(C)cc2)cc1	FMDV antiviral inconclusive, Sm TGR block 17.8µM, TbPYK inhibitor inconclusive
COCc1cc(CN2CCN(C)CC2)c(O)c2ncccc12	Sm TGR block 14.1µM
Cc1nn(S(=O)(=O)c2cccs2)c(C)c1Sc1ccc([N+](=O)[O-])cc1	FMDV antiviral 14µM
CCOC(=O)c1c(NC(=S)Nc2ccccc2)sc2c1CC(C)(C)SC2	Sm TGR block inconclusive
CC1(c2ccc3noc(-c4ccccc4)c3c2)OCCO1	FMDV antiviral 15.8µM
COc1ccc(-c2nc(CSCC(=O)N3CCN(c4ccccc4)CC3)c(C)o2)cc1	FMDV antiviral 35.5µM (no result: RE007 growth inh)
CC1=C/C(=N\OS(=O)(=O)c2ccccc2)C(C(C)C)=CC1=O	FMDV antiviral 28.2µM, Sm TGR block inconclusive, RE007 growth inh inconclusive
Cc1c(Cl)cccc1NC(=O)Cn1nc(C(F)(F)F)c2c1CCC2	none (no result: RE007 growth inh)
CCN1C(=O)/C(=C\c2nc3ccccc3c(=O)n2CC)c2ccccc21	FMDV antiviral 25.1µM
NS(=O)(=O)c1ccc(-c2ccc(C=C3C(=O)NC(=O)NC3=O)o2)cc1	Sm TGR block inconclusive, TbPYK inhibitor 10µM
CC1=CC(C)(C)Nc2ccccc21	none
CCc1c(C)c(C#N)c2nc3ccccc3n2c1N(C)C	FMDV antiviral inconclusive
O=C1c2cccnc2C(Nc2ccccc2)N1Cc1ccco1 (centres undefined)	Sm TGR block 25.1µM
O=C1/C(=C/c2cccnc2)CC/C1=C\c1cccnc1	FMDV antiviral 28.2µM
CN(C)C=Nc1nc2ccccc2nc1N1CCCC1	Sm TGR block 40µM, RE007 growth inh inconclusive
O=C1c2ccccc2N2C(=O)c3ccccc3C2N1Cc1ccco1 (centres undefined)	Sm TGR block 14µM

Bioassay records as filed in PubChem BioAssay.
